This is an account of results in PubChem BioAssay (NCI).

Each structure is given as a SMILES string. About 83,000 compounds went through this panel and 20% of them were active in at least one assay; those are over-represented in the sample as a whole.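 Step 1: grow cells in 96-well plates. Step 2: add test compound at a single concentration. Step 3: incubate 48 h. Step 4: record percent growth.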 Values without a mark were called inactive. Calls of active or inactive are those of the source. Rule for the calls: active = growth percent below 10; inactive = the rest.

Test systems include HCT-15 colon; HT29 colon; SNB-75 CNS; SNB-19 CNS; PC-3 prostate; SK-MEL-5 melanoma; UACC-62 melanoma; LOX IMVI melanoma; SK-MEL-28 melanoma; SK-MEL-2 melanoma; EKVX NSCLC; SN12C renal; UO-31 renal; TK-10 renal; ACHN renal; CAKI-1 renal; A498 renal; CCRF-CEM leukemia; MOLT-4 leukemia.
Common to all, as to experiment: NCI-60 one-dose screen, 48 h (100 = growth as untreated, 0 = no growth, -100 = all killed)
What all share (settings): 10 µM unless noted

Turning to `CCOC(=O)C1=C(C)NC(C)=C(C(=O)OCc2ccccc2)C1c1cccc(C#N)c1` (stereo not given), the growth in the test with HCT-15 colon was 23%; in the test on HT29 colon it was 11.5%; with SNB-75 CNS it was -4.08% (active); in the test on SNB-19 CNS it was 41.5%; with PC-3 prostate it was 33.1%; in the test with SK-MEL-5 melanoma, 54.3%. Also, the growth in the test on UACC-62 melanoma was 33.4%; in the test with LOX IMVI melanoma it was 35.8%; with SK-MEL-28 melanoma, 51.2%; in the test on SK-MEL-2 melanoma, 24.9%; in the test with EKVX NSCLC, 37.1%; with SN12C renal it was 36.5%. Further, the growth with UO-31 renal is 43.8%; in the test on TK-10 renal, 83.7%; in the test on ACHN renal it was 47.1%; in the test on CAKI-1 renal, 32.4%; with A498 renal it was -4.45% (active); with CCRF-CEM leukemia, 25.5%. In the test with MOLT-4 leukemia, the growth was 31.5%.

Turning to `C#C[C@]1(O)CC[C@H]2[C@@H]3CC=C4c5sc(Nc6cc(Cl)ccc6OC)nc5CC[C@]4(C)[C@H]3CC[C@@]21C`, the growth was 16.3% with HCT-15 colon; 34.9% in the test on HT29 colon; -1.39% (active) in the test on SNB-75 CNS; 28.3% in the test with SNB-19 CNS; -9.76% (active) with PC-3 prostate; -43.9% (active) in the test with SK-MEL-5 melanoma. In addition, the growth in the test on UACC-62 melanoma is -3.92% (active); with SK-MEL-28 melanoma it was -59.1% (active); in the test with SK-MEL-2 melanoma it was 1.15% (active); in the test on EKVX NSCLC, 22.3%; in the test with SN12C renal it was 53.7%; with UO-31 renal, 16.1%. For the same molecule, the growth was 32.1% with ACHN renal; -4.8% (active) with CAKI-1 renal; -2.08% (active) with A498 renal; 8.93% (active) in the test with CCRF-CEM leukemia; 1.34% (active) with MOLT-4 leukemia.

Regarding `Cc1ccc(C(=O)Nc2ccc(CNCCN3CCOCC3)c(C(F)(F)F)c2)cc1C#Cc1cnc2cccnn12`, the growth in the test on HCT-15 colon is 7.26% (active); in the test on HT29 colon, 2.36% (active); in the test with SNB-75 CNS it was -18% (active); in the test on SNB-19 CNS, 36.6%; in the test with PC-3 prostate, 19.3%; in the test with SK-MEL-5 melanoma, -85.9% (active). For the same molecule, the growth is 15.1% with UACC-62 melanoma; -85.6% (active) in the test on LOX IMVI melanoma; -6.46% (active) in the test with SK-MEL-28 melanoma; -7.32% (active) in the test on SK-MEL-2 melanoma; 41.2% in the test with EKVX NSCLC; 26.5% with SN12C renal. Besides, the growth in the test on UO-31 renal is 19%; in the test on TK-10 renal, 51.4%; in the test with ACHN renal it was 22.8%; with CAKI-1 renal it was 17.2%; in the test with A498 renal, -1.13% (active); in the test with CCRF-CEM leukemia it was 10.1%. Further, in the test on MOLT-4 leukemia, the growth is 4.38% (active).

Take `NCCNC(=O)c1cccc(COc2ccccc2NC(=O)c2cc(Cl)c(Cl)[nH]2)c1`: the growth is 94.3% in the test on HCT-15 colon; 109% with HT29 colon; 72.5% with SNB-75 CNS; 96.9% in the test with SNB-19 CNS; 99.4% in the test with SK-MEL-5 melanoma; 87.3% in the test with UACC-62 melanoma. Further, the growth with LOX IMVI melanoma was 81.5%; in the test with SK-MEL-28 melanoma it was 94.8%; with SK-MEL-2 melanoma, 106%; with EKVX NSCLC, 94.4%; in the test on SN12C renal, 100%; in the test on UO-31 renal, 92.2%. The growth was 94.2% in the test with TK-10 renal; 100% with ACHN renal; 81.9% with CAKI-1 renal; 81.5% with A498 renal; 85.8% in the test on CCRF-CEM leukemia; 89.5% in the test on MOLT-4 leukemia.

`CNc1sc(S(=O)(=O)NC)nc1S(=O)(=O)c1ccc(C)cc1`: the growth is 94.2% with HCT-15 colon; 107% in the test on HT29 colon; 88.3% in the test with SNB-75 CNS; 96% with SNB-19 CNS; 96.7% in the test on PC-3 prostate; 98.4% with SK-MEL-5 melanoma. The growth was 91.3% with UACC-62 melanoma; 96.1% in the test with LOX IMVI melanoma; 102% in the test with SK-MEL-28 melanoma; 103% with SK-MEL-2 melanoma; 95.2% with EKVX NSCLC; 101% with SN12C renal. Besides, the growth was 77.7% in the test on UO-31 renal; 95.5% with TK-10 renal; 101% in the test on ACHN renal; 91.9% with CAKI-1 renal; 93.1% in the test with A498 renal; 104% with CCRF-CEM leukemia. In addition, in the test on MOLT-4 leukemia, the growth is 100%.

On to `CN(C)S(=O)(=O)c1ccc(-c2nc(C(Cl)Cl)nc3cc(-c4ccc(F)cc4)nn23)cc1`, for which the growth in the test with HCT-15 colon was -35.7% (active); in the test on HT29 colon, -5.58% (active); in the test on SNB-75 CNS, 48.3%; in the test on SNB-19 CNS, 23.5%; with SK-MEL-5 melanoma it was 55.1%; in the test on UACC-62 melanoma, 26%. The growth with LOX IMVI melanoma was -6.07% (active); with SK-MEL-28 melanoma, 27.1%; in the test on SK-MEL-2 melanoma it was 9.25% (active); with EKVX NSCLC it was 22.7%; with SN12C renal, 24.3%; in the test with UO-31 renal, 44.3%. The growth in the test with TK-10 renal was 29.5%; with ACHN renal it was 5.28% (active); in the test with CAKI-1 renal it was 3.68% (active); with A498 renal, 49.7%; in the test on CCRF-CEM leukemia, 21.7%; in the test on MOLT-4 leukemia it was 3.19% (active).

As for `CCNC(=O)Oc1ccc(/C(=C(/C)c2ccc(Cl)cc2)c2ccc(OCCN3CCCCCC3)cc2)cc1`, the growth in the test on HCT-15 colon was -31.6% (active); in the test on HT29 colon, -48.4% (active); with SNB-75 CNS it was 75.6%; in the test on SNB-19 CNS it was 34.2%; with PC-3 prostate it was 13.4%; with SK-MEL-5 melanoma, 33.1%. Further, the growth is 2.74% (active) with UACC-62 melanoma; -87.8% (active) in the test on LOX IMVI melanoma; -76% (active) in the test with SK-MEL-28 melanoma; 64.2% in the test with SK-MEL-2 melanoma; 56.1% with EKVX NSCLC; 36.7% in the test on SN12C renal. Also, the growth was -9.5% (active) in the test on UO-31 renal; 84.5% with TK-10 renal; 42.1% in the test with ACHN renal; 10.3% in the test with CAKI-1 renal; 64.7% in the test with A498 renal; 12.7% in the test with CCRF-CEM leukemia. Moreover, the growth in the test on MOLT-4 leukemia was 13%.

For `Cc1nc(N)sc1-c1csc(Nc2ccc(C(F)(F)F)cc2)n1`, the growth was 7.03% (active) in the test on HCT-15 colon; -27.6% (active) with HT29 colon; 56.5% in the test on SNB-75 CNS; 47.3% in the test on SNB-19 CNS; 36.5% with PC-3 prostate; -43% (active) in the test with SK-MEL-5 melanoma. For the same molecule, the growth with UACC-62 melanoma was 22.2%; with LOX IMVI melanoma it was 6.07% (active); in the test on SK-MEL-28 melanoma, 42.1%; in the test with SK-MEL-2 melanoma, 8.77% (active); in the test on EKVX NSCLC, 27%; in the test with SN12C renal, 29.2%. The growth in the test on UO-31 renal was 21.1%; in the test with TK-10 renal, 35%; with ACHN renal, 13%; with CAKI-1 renal it was 33.9%; in the test on A498 renal, 82.4%; in the test with CCRF-CEM leukemia it was 21.3%. Also, the growth in the test with MOLT-4 leukemia is 18.3%.

With `CCOC(=O)c1c(NC(=O)c2ccc(C(F)(F)F)cc2)sc2c3c(ccc12)OCN(C)C3`, the growth was -38.2% (active) in the test on HCT-15 colon; -81% (active) with HT29 colon; 69.7% in the test with SNB-75 CNS; 26.7% in the test with SNB-19 CNS; 94.7% in the test with SK-MEL-5 melanoma; 88% in the test with UACC-62 melanoma. Further, the growth with LOX IMVI melanoma is -95.1% (active); with SK-MEL-28 melanoma, 95.8%; in the test on SK-MEL-2 melanoma, 72.8%; in the test on EKVX NSCLC, 79.5%; in the test on SN12C renal it was 48.1%; in the test on UO-31 renal it was 70.9%. In addition, the growth with TK-10 renal is -15.7% (active); with ACHN renal it was -14.5% (active); with CAKI-1 renal, -23.9% (active); with CCRF-CEM leukemia, 2.17% (active); in the test on MOLT-4 leukemia, -8.7% (active).
